# Laboratory results reported in publication PMC7862700, “An all-to-all approach to the identification of sequence-specific readers for epigenetic DNA modifications on cytosine”.
# Key:
# Experiment in all cases: DAPPL (digital affinity profiling via proximity ligation, sequencing); 10 mM Tris-HCl pH 7.5, 50 mM NaCl, 1 mM DTT, 4% glycerol, room temperature, 30 min; GST-TFs on glutathione beads, 16-mer random dsDNA library, 0.1% formaldehyde crosslink after washing; high values mean tight binding
# FEV = biological target: T1, FEV (Homo sapiens, UniProt Q99581 1-238); conditions: protein: recombinant; tags: N-terminal GST; dsDNA, one strand shown
# T1 sequence: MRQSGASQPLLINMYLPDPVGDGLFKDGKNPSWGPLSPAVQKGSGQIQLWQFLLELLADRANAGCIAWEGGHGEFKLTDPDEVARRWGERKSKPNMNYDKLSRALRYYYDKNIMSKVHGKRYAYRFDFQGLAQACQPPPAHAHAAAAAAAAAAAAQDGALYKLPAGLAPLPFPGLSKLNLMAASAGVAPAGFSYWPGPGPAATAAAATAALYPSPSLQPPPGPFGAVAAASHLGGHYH
# Summary of the method: (§1)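 In yeast, human transcription factors were expressed with a GST fusion, then pulled down on glutathione beads and given DNA barcodes. Pooled with a tag-only sample, they were exposed to 200 nmole of a 16-mer random double-stranded DNA library (Tris/NaCl/DTT/glycerol buffer, room temperature, 30 min), washed, crosslinked with 0.1% formaldehyde, proximity-ligated using BsaI/T4 ligase for 1 h at 37 °C, PCR-amplified and read on an Illumina NextSeq500. Each hexamer's frequency of reads for a factor, divided by the matching frequency for the tag-only sample, gives the binding signal.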
# ETV5 = ETV5 (Homo sapiens, UniProt P41161 1-510); conditions: protein: recombinant; tags: N-terminal GST; dsDNA, one strand shown
# Summary of the method: as §1
# HSF1 = HSF1 (Homo sapiens, UniProt Q00613 1-529); conditions: protein: recombinant; tags: N-terminal GST; chain copies: 3; dsDNA, one strand shown
# Summary of the method: as §1
# SPIC = biological target: T2, SPIC (Homo sapiens, UniProt Q8N5J4 1-248); conditions: protein: recombinant; tags: N-terminal GST; dsDNA, one strand shown
# T2 sequence: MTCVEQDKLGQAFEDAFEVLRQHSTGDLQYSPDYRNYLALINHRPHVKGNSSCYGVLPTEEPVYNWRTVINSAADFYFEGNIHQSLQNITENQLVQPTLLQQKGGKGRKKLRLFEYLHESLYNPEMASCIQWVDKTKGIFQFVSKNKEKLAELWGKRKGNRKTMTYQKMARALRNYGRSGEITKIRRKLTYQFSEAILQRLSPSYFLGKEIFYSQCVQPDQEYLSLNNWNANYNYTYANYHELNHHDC
# Summary of the method: as §1
# ELF4 = ELF4 (Homo sapiens, UniProt Q99607 1-663); conditions: protein: recombinant; tags: N-terminal GST; dsDNA, one strand shown
# Summary of the method: as §1
# ELK4 = biological target: T3, ELK4 (Homo sapiens, UniProt P28324-2 1-405); conditions: protein: recombinant; tags: N-terminal GST; dsDNA, one strand shown
# T3 sequence: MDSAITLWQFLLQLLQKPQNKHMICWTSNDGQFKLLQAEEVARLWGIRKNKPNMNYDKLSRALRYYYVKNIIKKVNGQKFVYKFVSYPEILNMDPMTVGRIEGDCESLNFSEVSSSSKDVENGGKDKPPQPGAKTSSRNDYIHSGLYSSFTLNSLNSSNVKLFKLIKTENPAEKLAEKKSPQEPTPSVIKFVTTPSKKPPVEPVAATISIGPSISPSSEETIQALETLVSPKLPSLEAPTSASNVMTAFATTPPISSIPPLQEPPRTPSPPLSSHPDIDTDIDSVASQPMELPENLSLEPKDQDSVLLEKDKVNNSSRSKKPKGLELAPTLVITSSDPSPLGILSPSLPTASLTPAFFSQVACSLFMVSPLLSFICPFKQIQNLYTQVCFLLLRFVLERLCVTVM
# Summary of the method: as §1
# ETV2 = biological target: T4, ETV2 (Homo sapiens, UniProt O00321 1-342); conditions: protein: recombinant; tags: N-terminal GST; dsDNA, one strand shown
# T4 sequence: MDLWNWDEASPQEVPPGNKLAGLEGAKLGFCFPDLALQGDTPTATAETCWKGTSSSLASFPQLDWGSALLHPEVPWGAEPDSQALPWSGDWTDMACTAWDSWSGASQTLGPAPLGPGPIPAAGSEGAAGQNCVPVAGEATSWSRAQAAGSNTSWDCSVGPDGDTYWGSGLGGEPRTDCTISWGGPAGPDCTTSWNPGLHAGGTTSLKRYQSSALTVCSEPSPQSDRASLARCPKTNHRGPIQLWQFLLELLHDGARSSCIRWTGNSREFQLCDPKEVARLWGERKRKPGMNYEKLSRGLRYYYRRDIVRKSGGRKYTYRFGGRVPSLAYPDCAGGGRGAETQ
# Summary of the method: as §1
# ELF3 = biological target: T5, ELF3 (Homo sapiens, UniProt P78545 1-371); conditions: protein: recombinant; tags: N-terminal GST; dsDNA, one strand shown
# T5 sequence: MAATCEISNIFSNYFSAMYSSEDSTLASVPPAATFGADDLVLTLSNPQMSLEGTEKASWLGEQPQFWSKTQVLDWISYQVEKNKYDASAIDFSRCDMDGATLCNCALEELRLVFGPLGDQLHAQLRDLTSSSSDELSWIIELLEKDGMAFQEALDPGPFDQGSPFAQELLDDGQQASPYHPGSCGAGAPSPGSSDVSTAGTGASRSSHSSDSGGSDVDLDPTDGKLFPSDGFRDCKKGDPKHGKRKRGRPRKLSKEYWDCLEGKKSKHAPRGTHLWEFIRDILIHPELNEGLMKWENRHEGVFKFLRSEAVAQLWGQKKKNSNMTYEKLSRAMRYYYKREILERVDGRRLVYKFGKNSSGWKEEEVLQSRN
# Summary of the method: as §1
# Sequence of HSF1 (Q00613 whole entry): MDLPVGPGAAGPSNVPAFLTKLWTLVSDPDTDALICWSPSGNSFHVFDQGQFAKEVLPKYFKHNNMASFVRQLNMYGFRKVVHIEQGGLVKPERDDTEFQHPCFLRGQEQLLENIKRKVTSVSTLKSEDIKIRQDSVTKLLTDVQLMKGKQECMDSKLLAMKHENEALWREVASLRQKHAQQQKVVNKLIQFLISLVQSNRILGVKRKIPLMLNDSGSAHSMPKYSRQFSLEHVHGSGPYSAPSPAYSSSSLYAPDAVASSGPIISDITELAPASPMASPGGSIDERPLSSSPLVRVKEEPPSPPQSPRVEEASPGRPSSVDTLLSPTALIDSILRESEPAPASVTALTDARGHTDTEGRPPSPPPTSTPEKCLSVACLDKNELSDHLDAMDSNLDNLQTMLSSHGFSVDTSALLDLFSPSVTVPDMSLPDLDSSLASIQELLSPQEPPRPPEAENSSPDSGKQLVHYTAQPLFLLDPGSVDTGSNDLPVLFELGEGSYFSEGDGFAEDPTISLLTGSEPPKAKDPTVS
# Sequence of ETV5 (P41161 whole entry): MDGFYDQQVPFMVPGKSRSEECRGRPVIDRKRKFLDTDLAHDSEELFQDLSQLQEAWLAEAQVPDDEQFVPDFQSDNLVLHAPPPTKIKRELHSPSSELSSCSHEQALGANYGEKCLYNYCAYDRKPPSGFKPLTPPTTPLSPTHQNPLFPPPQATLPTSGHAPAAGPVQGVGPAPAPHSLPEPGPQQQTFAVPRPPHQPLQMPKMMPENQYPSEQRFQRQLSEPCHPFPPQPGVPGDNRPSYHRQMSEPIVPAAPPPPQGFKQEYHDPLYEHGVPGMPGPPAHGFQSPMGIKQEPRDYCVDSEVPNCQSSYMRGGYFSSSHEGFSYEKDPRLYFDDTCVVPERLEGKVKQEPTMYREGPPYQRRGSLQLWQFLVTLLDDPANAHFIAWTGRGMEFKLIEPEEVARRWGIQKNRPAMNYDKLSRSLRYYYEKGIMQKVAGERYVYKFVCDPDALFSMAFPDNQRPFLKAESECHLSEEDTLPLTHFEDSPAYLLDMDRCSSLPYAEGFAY
# Sequence of ELF4 (Q99607 whole entry): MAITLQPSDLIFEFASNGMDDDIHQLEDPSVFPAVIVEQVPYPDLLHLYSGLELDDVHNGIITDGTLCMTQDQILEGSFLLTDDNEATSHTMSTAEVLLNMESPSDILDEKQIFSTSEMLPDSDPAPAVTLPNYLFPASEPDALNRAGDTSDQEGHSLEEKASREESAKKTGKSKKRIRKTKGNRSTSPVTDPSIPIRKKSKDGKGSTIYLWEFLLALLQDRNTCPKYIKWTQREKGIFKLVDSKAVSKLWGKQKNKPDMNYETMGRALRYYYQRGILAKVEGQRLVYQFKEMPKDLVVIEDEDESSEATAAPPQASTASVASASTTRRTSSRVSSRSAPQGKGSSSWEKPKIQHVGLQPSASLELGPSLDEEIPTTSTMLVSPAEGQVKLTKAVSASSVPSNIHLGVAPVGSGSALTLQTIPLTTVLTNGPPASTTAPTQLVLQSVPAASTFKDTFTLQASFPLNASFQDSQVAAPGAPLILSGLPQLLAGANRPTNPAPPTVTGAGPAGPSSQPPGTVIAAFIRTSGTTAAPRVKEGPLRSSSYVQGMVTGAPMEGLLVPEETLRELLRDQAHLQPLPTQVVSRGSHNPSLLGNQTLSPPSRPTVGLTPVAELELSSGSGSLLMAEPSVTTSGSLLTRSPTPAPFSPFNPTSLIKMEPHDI
sequence,measurement,setting,value
TGCAAC,binding signal,FEV,"1.39 fold enrichment (6-mer frequency, TF over GST control)"
same,binding signal,ETV5,"1.3 fold enrichment (6-mer frequency, TF over GST control)"
same,binding signal,HSF1,"1.06 fold enrichment (6-mer frequency, TF over GST control)"
same,binding signal,SPIC,"1.19 fold enrichment (6-mer frequency, TF over GST control)"
same,binding signal,ELF4,"1.3 fold enrichment (6-mer frequency, TF over GST control)"
same,binding signal,ELK4,"1.46 fold enrichment (6-mer frequency, TF over GST control)"
same,binding signal,ETV2,"1.31 fold enrichment (6-mer frequency, TF over GST control)"
same,binding signal,ELF3,"1.42 fold enrichment (6-mer frequency, TF over GST control)"
